# Among all 1,400 compounds or so, about 560 (40%) were called active. The set was probably picked from earlier hits. The list shows a part of the results. Values without a mark were called inactive.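 How the source made its calls: active means mean inhibition over duplicate tests at 10 µM above 50%; inactive means the rest.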
# Assay: ASC/caspase-1 reporter retest in S. cerevisiae at one dose, specificity check for NALP1 project (AID 488857)
# Settings: S. cerevisiae ASC/Caspase-1, beta-galactosidase luminescence, 24 h; at 10 µM; hits give high values
row,Structure (SMILES),inhibition
1,N/C(Cc1ccc([N+](=O)[O-])cc1)=N\OC(=O)c1ccccc1Br,71% (active)
2,CCOC(=O)c1c(/N=C/c2cc(OC)cc([N+](=O)[O-])c2O)sc(C)c1C,65.7% (active)
3,NC(=O)/C=C\C(=O)Nc1cccc(C(F)(F)F)c1,72.8% (active)
4,COc1ccc(S(=O)(=O)N(CC(=O)N2CCOCC2)Cc2ccccc2)cc1C,40.5%
5,O=C(c1ccc(S(=O)(=O)c2ccccc2)cc1)N1CCCCCC1,31.9%
6,CC1CCC2C(=O)N(c3ccc(C(=O)Oc4cccc5cccnc45)cc3)C(=O)C2C1 (centres undefined),44.9%
7,COc1ccc(NC(=O)C2CCN(C(=O)c3ccc(OC)cc3)CC2)cc1,26.8%
8,CNCc1ccccc1Sc1cc(O)ccc1O,24.2%
9,CC(C)NCCOCCOc1ccc(Cl)cc1Br,39.3%
10,CCOC(=O)C(=O)C1=C(N2CCOCC2)/C(=C\c2ccc(F)cc2)CC1,36.2%
11,C=CCSc1nsc(NC(=O)Nc2ccc(F)cc2)n1,98.9% (active)
12,CCc1cccc(C)c1NC(=S)NCCc1c(C)[nH]c2ccc(C)cc12,44.8%
13,CCN(CC)c1ccc(N=Cc2ccc([N+](=O)[O-])o2)cc1,69.8% (active)
14,CCOC(=O)/C(=C/c1ccc(OC(=O)c2ccccc2)cc1)C(C)=O,59.9% (active)
15,O=C(Nc1cccc(N=Cc2cc(Br)cc(Br)c2O)c1)c1ccco1,57% (active)
16,Cc1cccc(/C=C/C(=O)c2ccc(NC3=NCCCS3)cc2)c1,60.4% (active)
17,O=C(CSC1=NS(=O)(=O)c2ccccc21)Nc1ccccc1,43.5%
18,O=C(/C=C/c1ccccc1)/C=C/c1ccccc1,54.5% (active)
19,CCOC(=O)c1c(-c2cccs2)csc1NC(=O)C(C)(C)C,44.8%
20,COC1=C(N)C(=O)c2nc(-c3nc(C(=O)O)c(C)c(-c4ccc(OC)c(OC)c4O)c3N)ccc2C1=O,29.4%
21,c1ccc2c(Nc3nc(N4CCOCC4)c4ccccc4n3)cccc2c1,95% (active)
22,O=C1OC(/C=C/c2ccc(Cl)cc2)=NC/1=C/c1ccco1,39.5%
23,CC1(C)Cc2c(c(N3CCOCC3)nc3sc4c(NCCN5CCOCC5)nnnc4c23)CS1,37.6%
24,Cc1ccc(CN(C(=O)CNC(=O)c2cccs2)C(C(=O)NCC2CCCO2)c2ccccc2)cc1 (centres undefined),38.1%
25,c1csc(CNc2nc3ccccc3n2CCN2CCOCC2)c1,35.6%
26,O=C(N/N=C/c1cc(Cl)ccc1O)c1ccc(Br)cc1,54.1% (active)

row,Structure (SMILES),inhibition
1,Clc1ccc(OCCN2CCCCC2)cc1Cl,57.7% (active)
2,O=C(CSc1ncn[nH]1)NC12CC3CC(CC(C3)C1)C2,19.1%
3,Cc1ccc(C(=O)c2no[n+]([O-])c2C(=O)c2ccc(C)cc2)cc1,77.2% (active)
4,Cc1ccc(S(=O)(=O)N(C(=O)c2ccncc2)c2ccc(OC(=O)c3ccncc3)c3ccccc23)cc1,26.1%
5,Cc1nn(-c2ccccc2)c(Cl)c1/C=C(\C#N)C(=O)NC(C)C,68.6% (active)
6,CC(=O)Nc1sc2c(c1-c1nc3ccccc3s1)CCN(C(C)C)C2,98% (active)
7,C=CCNc1oc(COc2ccc(C)cc2)nc1C#N,56.6% (active)
8,O=C(COC(=O)C1(c2ccccc2F)CCCC1)N1CCOCC1,27.1%
9,COc1ccc(OCC(=O)NC(=S)N2CCCc3ccccc32)cc1,37.9%
10,CCOCCCNCc1ccc(OCc2ccccc2Cl)cc1,45.9%
11,O=c1c(Br)c(N2CCCC2)cnn1-c1ccccc1,64.9% (active)
12,COc1ccc(C(=O)Nc2ccc(S(=O)(=O)Nc3nccc(C)n3)cc2)cc1OC,35.9%
13,Cc1cccc(/C(N)=N/OC(=O)c2ccc(Cl)cc2Cl)c1,32.9%
14,Cc1ccc(-n2nnnc2C(Cl)c2nnnn2-c2ccc(C)cc2)cc1,40.1%
15,CCOC(=O)N1CCC(=NNS(=O)(=O)c2cccc([N+](=O)[O-])c2)CC1,31.6%
16,Cc1sc(N)nc1-c1ccc(Oc2ccccc2)cc1,76.5% (active)
17,CCCOc1ccc(C(=O)C(CN2CCCC2)c2ccccc2)cc1 (centres undefined),48.7%
18,Cc1c(C(=O)NCC2COc3ccccc3O2)oc2ccc(S(=O)(=O)N3CC(C)CC(C)C3)cc12 (centres undefined),30.4%
19,O=C(CSc1nc(-c2ccccc2)cs1)Nc1cccc([N+](=O)[O-])c1,75.8% (active)
20,O=C1/C(=C/c2ccco2)Cc2ccccc21,48.4%
21,C=CCc1cccc(/C=N/c2nc3ccccc3n2CC)c1O,31.1%
22,COc1ccc(OC)c(/C=c2\sc3nc(-c4cccs4)nn3c2=O)c1,23.2%
23,CCOC(=O)C1C(=O)Oc2ccc3ccccc3c2C1C1CCOC1=O (centres undefined),32.4%
24,NC(C(=O)O)C1CC(Cl)=NO1 (centres undefined),59.1% (active)
25,Cc1c(-c2nc(N)nc(Nc3ccccc3)n2)oc2ccccc12,45.6%
26,Oc1c(I)cc(Cl)c2cccnc12,97.2% (active)

row,Structure (SMILES),inhibition
1,Cc1cccc(C)c1OCC(=O)Nn1c(=O)[nH]c2ccccc2c1=O,34.9%
2,COc1cccc(NC2=C(Cl)C(=O)OC2OC(=O)c2ccco2)c1 (centres undefined),38.3%
3,O=C(Cn1c(=O)oc2ccccc21)Nc1ccc(Cl)cc1,33.4%
4,CCOc1cc(CNC2CCCC2)cc(Cl)c1OCc1ccc(F)cc1,60.9% (active)
5,Cc1cc(OCCN2CCCC2)cc(C(C)C)c1,53.9% (active)
6,COC(=O)c1c(NC(NC(=O)C(C)C)C(Cl)(Cl)Cl)sc2c1CCC2 (centres undefined),33.2%
7,Cc1sc(NC(=O)c2ccco2)nc1-c1ccccc1,79% (active)
8,O=C(CCCN1C(=O)c2ccccc2C1=O)Oc1ccc(Cl)cc1,31.9%
9,Cc1nc(NC(=O)/C=C/c2ccccc2)n[nH]1,48.2%
10,Cc1ccc(Nc2nnc(SCC(=O)Nc3ccc(S(=O)(=O)N4CCOCC4)cc3)s2)cc1,36%
11,Cc1ccc(OCc2nc(-c3ccc(Cl)cc3)n[nH]2)cc1,78.2% (active)
12,CCc1oc2ccccc2c1C(=O)CCN1CCCCC1,66.5% (active)
13,CC1CCN(C(=O)/C=C/c2ccc(C(C)(C)C)cc2)CC1,63.4% (active)
14,COC(=O)c1ccc(NC(=O)c2ccccc2N(C)S(=O)(=O)c2ccccc2)cc1,55.2% (active)
15,Cc1cccc(NCc2nc3ccccc3n2C)c1,74% (active)
16,COc1ccc(/C=N/NC(=O)c2csc(-n3nc(C)cc3C(F)(F)F)n2)cc1,36.5%
17,C=CCn1c(=O)c2ccc(C(=O)NCc3ccccc3)cc2n(Cc2ccccc2Cl)c1=O,36.4%
18,O=C1CC(c2cccc(Cl)c2)CC(O)=C1C=Nc1cccc(Cl)c1 (centres undefined),53.5% (active)
19,Cc1cc(NC(=O)/C=C/c2ccccc2Cl)no1,51.1% (active)
20,CCOC(=O)CNC(c1ccccc1)c1cc(Br)ccc1NC(=O)CCN1CCOCC1 (centres undefined),44.6%
21,Cc1ncc(S(=O)(=O)c2ccccc2)c(-c2ccccc2Cl)n1,7.65%
22,O=S(=O)(/C=C/c1ccccc1)NC1CCCCCCC1,66.8% (active)
23,COc1ccc(-c2cn3cccnc3n2)cc1Br,78.9% (active)
24,O=C(/C=C/c1ccccn1)c1ccc(Br)cc1O,85.5% (active)
25,Cc1nc(C)c(/C(O)=C/c2nc3ccccc3oc2=O)s1,44%
26,O=C(NCCCc1ccccc1)c1ccccc1O,47.4%

row,Structure (SMILES),inhibition
1,CC(NC(=O)/C(C#N)=C/c1ccc(Cl)c([N+](=O)[O-])c1)c1ccccc1 (centres undefined),62.2% (active)
2,Cc1cccc(NC(=O)c2ccc(C3SCC(=O)N3CCc3ccccc3)cc2)c1C (centres undefined),60.8% (active)
3,Cc1cc(C)c(NC(=O)/C(=C/c2ccccc2)c2ccccc2)c(C)c1,31.6%
4,O=P(CCCCCCCCCP(=O)(c1ccccc1)c1ccccc1)(c1ccccc1)c1ccccc1,47.2%
5,COc1cc(OC)nc(-n2ncc(Br)c(Br)c2=O)n1,51.4% (active)
6,Cn1c(=O)n(CCCOc2ccc(Cl)cc2)c2ccccc21,46.1%
7,Cc1cccnc1NC(=O)c1ccccc1NC(=O)C(C)(C)C,41.2%
8,CSCCNC(C)=O,17%
9,CCOC(=O)c1[nH]c2ccc(Br)cc2c1NC(=O)CCN1CCC(C)CC1,40%
10,O=C(CNC(c1ccccc1)c1ccccc1)Nc1c(F)cccc1F,39.8%
11,O=C(O)C1C2C=CC(C2)C1C(=O)NCc1ccc(Cl)c(Cl)c1 (centres undefined),45.9%
12,COc1ccccc1NC(=O)C1=C(C)NC(=O)NC1c1cccs1 (centres undefined),32.2%
13,CCN1CCN(c2cc3c(cc2F)c(=O)c(C(=O)O)cn3C2CC2)CC1,36.3%
14,O=C1CC(Sc2nnnn2-c2ccccc2)C(=O)N1c1cccc(Cl)c1 (centres undefined),47.4%
15,COc1cc(/C=N/n2cnnc2)ccc1OCc1ccc(C)cc1,48.5%
16,O=[N+]([O-])/C(C(=C(Cl)Cl)N1CCN(Cc2ccccc2)CC1)=C1\NCCN1Cc1ccc(Cl)nc1,41.5%
17,Cc1cc(C)cc(Cn2ncc(Cl)c(Cl)c2=O)c1,57.6% (active)
18,CC(C)C(=O)Nc1ccc(Nc2ccccc2)cc1,68.2% (active)
19,CCOc1cc(CNCc2ccncc2)cc(Br)c1OCc1ccc(F)cc1,67.8% (active)
20,CN(C)CCCN(C(=O)c1ccc2c(c1)CCCC2)c1nc2ccc(Cl)cc2s1,63.9% (active)
21,Cc1c(C(=O)N2CCOCC2)[nH]c2ccc(OCc3ccccc3)cc12,42.6%
22,O=C(COC(=O)CCC1CCCCC1)Nc1ccc(OC(F)F)cc1,23.5%
23,CN(CC(=O)NC(=O)NCc1ccccc1)Cc1cccc(Cl)c1Cl,43.1%
24,Cc1cccc(Oc2nc(CN3CCOCC3)nc3sc4c(c23)CCCC4)c1,75.2% (active)
25,COc1cc(C(=O)CCN2CCC(c3ccccc3)C2)cc(OC)c1OC (centres undefined),44.2%
26,Cc1ccc(N2C(=O)c3ccc(C(=O)O)cc3C2=O)cc1C,37.3%
